From PubChem BioAssay (NCATS)
Where “and” joins values, the source holds several entries; their conditions need not be identical. Identical values can stand only once. Inconclusive results are not listed. Entries that show only a call come without a potency. A number with no mark means an inactive call. Calls of active or inactive are those of the source. Unless noted, calls follow the shape of the dose curve; as a rule, active = well fitted curve in the direction sought with a large enough effect; inconclusive = small, poorly fitted or top-dose-only effect, or another doubt; inactive = no such curve, though single readings can be large; an effect the other way counts as inactive or inconclusive.

What was measured:
[1] = Primary qHTS for small molecule stabilizers of the endoplasmic reticulum resident proteome: Secreted ER Calcium Modulated Protein (SERCaMP) assay (AID 1508630)
Method in brief: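 GLuc-SERCaMP-expressing SH-SY5Y cells, pretreated 16 h with compound, are challenged with thapsigargin to empty ER calcium stores; after 4 h, coelenterazine is added directly to the medium and luminescence is imaged.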

[2] = A High-Content qHTS Against Drug Library for the Identification of Small Molecules that Inhibit DYT1 Early Onset Primary Dystonia-Associated Cell Pathology (AID 1645839; calls by dose curve; also: potency is read from the fitted curve at half-maximal effect; as to % pathology change, negative = correction: series mostly up to about 46 µM)
Method in brief: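 Flp-In T-REx 293 cells with tetracycline-inducible EGFP-delE hTOR1A (WT EGFP-hTOR1A as reference), 800 cells/well; compound added with tetracycline, 48 h at 37 C. Fixed, permeabilized cells imaged; %pathology (punctate TorsinA) primary, cell count counterscreen.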

[3] = molecular target: Cytochrome P450 2D6 (Homo sapiens) (UniProt P10635); assay: Cytochrome P450 family 2 subfamily D member 6 (CYP2D6) small molecule antagonists: luciferase biochemical (cell-free) qHTS assay (AID 1645840; active = well fitted curve in the direction sought with a large enough effect in the repeat runs; an effect the other way counts as inactive or inconclusive; also: nearly all actives have a fitted effect of over 55% in size; also: potency is read from the fitted curve at half-maximal effect; as to activity change, negative = inhibition: series mostly up to about 57 µM)
Chain of Cytochrome P450 2D6 (Homo sapiens) (P10635 whole entry, looked up): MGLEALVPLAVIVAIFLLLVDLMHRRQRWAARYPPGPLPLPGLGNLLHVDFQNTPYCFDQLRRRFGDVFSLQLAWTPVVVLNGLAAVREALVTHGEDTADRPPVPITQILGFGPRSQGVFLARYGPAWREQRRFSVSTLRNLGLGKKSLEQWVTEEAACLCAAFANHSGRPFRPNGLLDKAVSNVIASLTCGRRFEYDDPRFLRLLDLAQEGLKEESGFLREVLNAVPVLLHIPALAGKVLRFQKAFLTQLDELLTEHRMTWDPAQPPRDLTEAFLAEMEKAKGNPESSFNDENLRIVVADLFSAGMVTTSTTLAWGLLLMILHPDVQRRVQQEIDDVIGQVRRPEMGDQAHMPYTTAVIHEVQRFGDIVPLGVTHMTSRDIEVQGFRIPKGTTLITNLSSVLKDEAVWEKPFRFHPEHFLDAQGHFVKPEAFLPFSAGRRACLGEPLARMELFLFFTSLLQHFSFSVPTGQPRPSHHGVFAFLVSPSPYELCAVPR
Method in brief: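 P450-Glo luminescent screen: recombinant CYP2D6 enzyme–proluciferin substrate mix preincubated with compound 10 min at room temperature, then NADPH regeneration added for 1 h at room temperature. Detection reagent added for 20 min; luciferin light read as relative luminescence units.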

[4] = molecular target: Cytochrome P450 2C9 (Homo sapiens) (UniProt P11712); assay: Cytochrome P450 family 2 subfamily C member 9 (CYP2C9) small molecule antagonists: luciferase biochemical (cell-free) qHTS assay (AID 1645842; active = well fitted curve in the direction sought with a large enough effect in the repeat runs; an effect the other way counts as inactive or inconclusive; also: nearly all actives have a fitted effect of over 55% in size; also: potency is read from the fitted curve at half-maximal effect; as to activity change, negative = inhibition: series mostly up to about 57 µM)
Chain of Cytochrome P450 2C9 (Homo sapiens) (P11712 whole entry, looked up): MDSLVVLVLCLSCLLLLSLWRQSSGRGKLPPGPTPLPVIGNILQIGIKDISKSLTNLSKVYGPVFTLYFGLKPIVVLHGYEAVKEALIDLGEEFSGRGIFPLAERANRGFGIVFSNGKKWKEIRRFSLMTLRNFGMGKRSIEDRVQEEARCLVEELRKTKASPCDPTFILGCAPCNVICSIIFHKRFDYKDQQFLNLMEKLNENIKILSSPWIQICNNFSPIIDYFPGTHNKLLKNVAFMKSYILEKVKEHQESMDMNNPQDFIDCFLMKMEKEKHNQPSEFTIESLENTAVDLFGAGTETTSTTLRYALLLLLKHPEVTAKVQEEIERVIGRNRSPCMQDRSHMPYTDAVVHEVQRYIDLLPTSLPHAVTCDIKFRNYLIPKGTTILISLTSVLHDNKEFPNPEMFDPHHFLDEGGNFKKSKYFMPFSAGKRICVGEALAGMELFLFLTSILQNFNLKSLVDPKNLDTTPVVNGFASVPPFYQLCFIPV
Method in brief: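 Luminescence, after 20 min with luciferin detection reagent, reflected CYP2C9 turnover during a 1 h NADPH-driven reaction at 37C. Enzyme-substrate mix contained 0.4% bovine serum albumin and was preincubated with compound 10 min at room temperature.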

[5] = molecular target: Papain (Carica papaya) (UniProt P00784); assay: Primary qHTS assay for inhibitors of the protease papain (AID 1645873);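 also: papain turnover of Z-FR-AMC read as the AMC fluorescence gain over 10 min; series mostly up to about 50 µM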
Chain of Papain (Carica papaya) (P00784 whole entry, looked up, the tested form may be a part): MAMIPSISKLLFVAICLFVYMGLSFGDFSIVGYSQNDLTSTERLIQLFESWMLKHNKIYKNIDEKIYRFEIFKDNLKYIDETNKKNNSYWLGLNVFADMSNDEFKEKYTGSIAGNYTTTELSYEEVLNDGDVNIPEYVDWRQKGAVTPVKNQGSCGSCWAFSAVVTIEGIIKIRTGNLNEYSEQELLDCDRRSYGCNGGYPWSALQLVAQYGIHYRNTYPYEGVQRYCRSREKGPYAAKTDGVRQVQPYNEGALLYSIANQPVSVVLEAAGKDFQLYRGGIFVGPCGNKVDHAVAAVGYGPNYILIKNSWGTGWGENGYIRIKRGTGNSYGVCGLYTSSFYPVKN

[6] = Primary qHTS for inhibitors of nuclear receptor binding SET domain protein 2 (NSD2) in an isogenic RCH-ACV NSD2 p.E1099K mutant (9B) (AID 1645876); also: nearly all actives have a fitted effect of over 70% in size; also: potency is read from the fitted curve at half-maximal effect
[7] = molecular target: Cytochrome P450 3A4 (Homo sapiens) (UniProt P08684); assay: Cytochrome P450 family 3 subfamily A member 4 (CYP3A4) small molecule antagonists: luciferase qHTS assay (AID 1645841; active = well fitted curve in the direction sought with a large enough effect in the repeat runs; an effect the other way counts as inactive or inconclusive; also: nearly all actives have a fitted effect of over 45% in size)
Chain of Cytochrome P450 3A4 (Homo sapiens) (P08684 whole entry, looked up): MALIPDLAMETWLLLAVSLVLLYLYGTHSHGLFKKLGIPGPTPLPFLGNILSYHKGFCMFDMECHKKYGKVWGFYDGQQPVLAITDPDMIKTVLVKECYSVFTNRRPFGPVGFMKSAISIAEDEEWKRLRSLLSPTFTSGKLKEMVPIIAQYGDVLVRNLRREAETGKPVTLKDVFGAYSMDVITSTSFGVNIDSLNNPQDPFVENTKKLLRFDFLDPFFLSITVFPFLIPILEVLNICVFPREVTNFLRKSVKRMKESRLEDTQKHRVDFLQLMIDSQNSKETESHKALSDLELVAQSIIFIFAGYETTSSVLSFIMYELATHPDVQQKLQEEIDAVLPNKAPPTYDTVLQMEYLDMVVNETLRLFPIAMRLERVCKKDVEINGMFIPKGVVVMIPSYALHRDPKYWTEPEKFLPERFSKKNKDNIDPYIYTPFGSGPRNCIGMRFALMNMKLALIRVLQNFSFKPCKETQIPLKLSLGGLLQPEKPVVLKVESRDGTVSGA
Method in brief: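 P450-Glo CYP3A4 enzyme with proluciferin substrate preincubated 10 min with compound at room temperature, then NADPH regeneration 1 h. Luciferin detection reagent added for 20 min; luminescence recorded. Ketoconazole positive control.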

## NC(=O)N1c2ccccc2C=Cc2ccccc21
[1]
  Potency: inactive
[2]
  Potency: inactive
[3]
  Potency: inactive
[4]
  Potency: inactive
[5]
  Potency: inactive
[6]
  Potency: inactive

## CCN1CCC[C@H]1CNC(=O)c1c(O)c(Cl)cc(Cl)c1OC
[1]
  Potency: inactive
[2]
  Potency: inactive
[4]
  Potency: inactive
[5]
  Potency: inactive
[6]
  Potency: inactive

## Cc1nnc(SCC2=C(C(=O)O)N3C(=O)[C@@H](NC(=O)Cn4cnnn4)[C@H]3SC2)s1
[1]
  Potency: inactive
[2]
  Potency: inactive
[4]
  Potency: inactive
[5]
  Potency: inactive
[6]
  Potency: inactive

## CCn1cc(C(=O)O)c(=O)c2cc3c(cc21)OCO3
[1]
  Potency: inactive
[2]
  Potency: inactive
[3]
  Potency: inactive
[4]
  Potency: inactive
[6]
  Potency: inactive

## CNC1(C)C2CCC(C2)C1(C)C (centres undefined)
[1]
  Potency: inactive
[2]
  Potency: inactive
[3]
  Potency: inactive
[4]
  Potency: inactive
[5]
  Potency: inactive
[6]
  Potency: inactive

## NC(N)=NC(=O)Cc1c(Cl)cccc1Cl
[1]
  Potency: inactive
[2]
  Potency: inactive
[4]
  Potency: inactive
[5]
  Potency: inactive

## CCN1CCc2nc(N)oc2CC1
[1]
  Potency: inactive
[2]
  Potency: inactive
[3]
  Potency: inactive
[4]
  Potency: inactive
[6]
  Potency: inactive

## O=c1[nH]c(=O)n([C@H]2C[C@H](O)[C@@H](CO)O2)cc1Br
[1]
  Potency: inactive
[2]
  Potency: inactive
[3]
  Potency: inactive
[4]
  Potency: inactive
[5]
  Potency: inactive
[6]
  Potency: 0.841 µM (active)

## C[N+](C)(C)CCCCCCCCCC[N+](C)(C)C
[1]
  Potency: inactive
[2]
  Potency: inactive
[3]
  Potency: inactive
[4]
  Potency: inactive
[5]
  Potency: inactive
[6]
  Potency: inactive

## Cc1nc2c([nH]1)c(=O)n(C)c(=O)n2Cc1ccco1
[1]
  Potency: inactive
[2]
  Potency: inactive
[4]
  Potency: inactive
[5]
  Potency: inactive

## CN(C)CCN(Cc1cccs1)c1ccccn1
[1]
  Potency: inactive
[2]
  Potency: inactive
[4]
  Potency: inactive
[5]
  Potency: inactive
[6]
  Potency: inactive

## O=C(O)CN(CCOCCOCCN(CC(=O)O)CC(=O)O)CC(=O)O
[1]
  Potency: inactive
[2]
  % pathology change, negative = correction: 13.7% [at 0.369 µM]
[3]
  activity change, negative = inhibition: 2.42% [at 0.91 µM]
[4]
  activity change, negative = inhibition: 9.82% [at 0.91 µM]
[5]
  Potency: inactive
[6]
  activity change, negative = viability loss: 5.34% [at 0.588 µM]

## NCCCNCCSP(=O)(O)O
[1]
  Potency: inactive
[2]
  % pathology change, negative = correction: 18.3% [at 9.22 µM]
[3]
  activity change, negative = inhibition: -0.206% [at 11.5 µM]
[4]
  activity change, negative = inhibition: 13.8% [at 11.5 µM]
[5]
  Potency: inactive
[6]
  outcome: inactive [at 9.23 µM]

## CSc1ccc(C(=O)c2[nH]c(=O)[nH]c2C)cc1
[1]
  Potency: inactive
[2]
  Potency: inactive
[4]
  Potency: inactive
[5]
  Potency: inactive
[6]
  Potency: inactive

## O=C(O)CP(=O)(O)O
[2]
  Potency: inactive
[3]
  Potency: inactive
[4]
  Potency: inactive
[5]
  Potency: inactive
[6]
  Potency: inactive

## Nc1ncn([C@@H]2O[C@H](CO)[C@@H](O)[C@H]2O)c(=O)n1
[1]
  Potency: inactive
[3]
  Potency: inactive
[7]
  outcome: inactive
[4]
  Potency: inactive
[5]
  Potency: inactive
[6]
  Potency: 10.5 µM (active)

## CCCCCN(CCCCC)C(=O)C(CCC(=O)O)NC(=O)c1ccc(Cl)c(Cl)c1 (centres undefined)
[1]
  Potency: inactive
[4]
  Potency: 1.38 µM (active)
[6]
  Potency: inactive

## CC(C)[N+](C)(CCOC(=O)C1c2ccccc2Oc2ccccc21)C(C)C
[2]
  Potency: inactive
[3]
  Potency: 0.309 µM (active)
[4]
  Potency: inactive
[5]
  Potency: inactive
[6]
  Potency: inactive

## COCCOC(=O)C1=C(C)NC(C)=C(C(=O)OC(C)C)C1c1cccc([N+](=O)[O-])c1 (centres undefined)
[1]
  Potency: inactive
[5]
  Potency: inactive
[6]
  Potency: inactive

## CC(C)(C)NCC(O)c1cc(O)cc(O)c1 (centres undefined)
[2]
  Potency: inactive
[3]
  Potency: inactive
[4]
  Potency: inactive

## OCCN1CCN(CC/C=C2/c3ccccc3Sc3ccc(C(F)(F)F)cc32)CC1
[1]
  Potency: inactive
[3]
  Potency: 6.92 µM (active)
[5]
  Potency: inactive
[6]
  Potency: 15 µM (active)

## CN1CCN(CC(=O)N2c3ccccc3C(=O)Nc3cccnc32)CC1
[2]
  % pathology change, negative = correction: 18.1% [at 4.63 µM]
[3]
  activity change, negative = inhibition: 3.24% [at 4.83 µM]
[4]
  activity change, negative = inhibition: 3.44% [at 4.83 µM]
[5]
  Potency: inactive

## COC(=O)C1=C(C)NC(C)=C(C(=O)OC(C)(C)CN(C)CCC(c2ccccc2)c2ccccc2)C1c1cccc([N+](=O)[O-])c1 (centres undefined)
[2]
  Potency: 10 µM (active)
[3]
  Potency: 2.75 µM (active)
[4]
  Potency: 1.95 µM (active)
[5]
  Potency: inactive

## CC(=O)[C@]1(O)Cc2c(O)c3c(c(O)c2[C@@H](O[C@H]2C[C@H](N)[C@H](O)[C@H](C)O2)C1)C(=O)c1ccccc1C3=O
[1]
  Potency: inactive
[3]
  Potency: 17.4 µM (active)
[4]
  Potency: inactive
[5]
  Potency: inactive
[6]
  Potency: 0.8 nM (active) and 41.7 nM (active)

## C=CCc1ccccc1OCC(O)CNC(C)C (centres undefined)
[2]
  Potency: inactive
[3]
  Potency: 6.92 µM (active) and 8.49 µM (active)
[4]
  Potency: inactive
[5]
  Potency: inactive
[6]
  Potency: inactive

## COCCc1ccc(OCC(O)CNC(C)C)cc1 (centres undefined)
[1]
  Potency: inactive
[2]
  Potency: inactive
[5]
  Potency: inactive
[6]
  Potency: inactive

## NC(=O)c1ncn([C@@H]2O[C@H](CO)[C@@H](O)[C@H]2O)c1O
[2]
  Potency: inactive
[3]
  Potency: inactive
[4]
  Potency: inactive
[5]
  Potency: inactive
[6]
  Potency: inactive

## C[N+](C)(C)CCOC(=O)CCC(=O)OCC[N+](C)(C)C
[2]
  Potency: inactive
[3]
  Potency: inactive
[4]
  Potency: inactive
[5]
  Potency: inactive
[6]
  Potency: inactive

## Cc1ccc(S(=O)(=O)NC(=O)NN2CCCCCC2)cc1
[1]
  Potency: inactive
[2]
  Potency: inactive
[5]
  Potency: inactive
[6]
  Potency: inactive
